About 83,000 compounds went through this panel and 20% of them were active in at least one assay; those are over-represented in the sample as a whole.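 Growth was measured after 48 h exposure to one concentration of compound in 96-well plates. Values under 10 count as active.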 Calls of active or inactive are those of the source.
Assays:
Test in all cases: NCI-60 one-dose screen, 48 h (100 = growth as untreated, 0 = no growth, -100 = all killed)
Conditions in all cases: 10 µM unless noted
NCI-H23 lung = system: NCI-H23 lung
NCI-H226 lung = system: NCI-H226 lung
NCI-H322M lung = system: NCI-H322M lung
HOP-62 NSCLC = system: HOP-62 NSCLC
NCI-H460 lung = system: NCI-H460 lung
HOP-92 NSCLC = system: HOP-92 NSCLC
NCI-H522 lung = system: NCI-H522 lung
A549/ATCC NSCLC = system: A549/ATCC NSCLC
786-0 renal = system: 786-0 renal
COLO 205 colon = system: COLO 205 colon
DU-145 prostate = system: DU-145 prostate
K-562 leukemia = system: K-562 leukemia
MALME-3M melanoma = system: MALME-3M melanoma
MDA-MB-231 breast = system: MDA-MB-231 breast
RXF 393 renal = system: RXF 393 renal
SF-268 CNS = system: SF-268 CNS
SF-295 CNS = system: SF-295 CNS
SF-539 CNS = system: SF-539 CNS
M14 melanoma = system: M14 melanoma

Measured: growth

COc1cc(-c2cc3cc(O)ccc3oc2=O)cc(OC)c1OC
inactive: NCI-H23 lung 101% | NCI-H226 lung 89.2% | NCI-H322M lung 85.9% | HOP-62 NSCLC 90.9% | NCI-H460 lung 107% | HOP-92 NSCLC 86.5% | NCI-H522 lung 86.5% | A549/ATCC NSCLC 107% | 786-0 renal 98.2% | COLO 205 colon 102% | DU-145 prostate 107% | K-562 leukemia 89.1% | MALME-3M melanoma 112% | MDA-MB-231 breast 72.8% | RXF 393 renal 101% | SF-268 CNS 102% | SF-295 CNS 91.9% | SF-539 CNS 87.1% | M14 melanoma 86.9%

COc1ccc(C2c3ccccc3NC(=O)N2C2CCN(C)CC2)c(OC)c1 (configuration not stated)
inactive: NCI-H23 lung 100% | NCI-H226 lung 94.1% | NCI-H322M lung 95.9% | HOP-62 NSCLC 101% | NCI-H460 lung 101% | HOP-92 NSCLC 79.9% | NCI-H522 lung 89.5% | A549/ATCC NSCLC 103% | 786-0 renal 102% | COLO 205 colon 106% | DU-145 prostate 105% | K-562 leukemia 93.1% | MALME-3M melanoma 88.1% | MDA-MB-231 breast 91.9% | RXF 393 renal 97.1% | SF-268 CNS 98.2% | SF-295 CNS 90.6% | SF-539 CNS 95.2% | M14 melanoma 85.3%

COc1cccc(-c2nn(-c3ccccc3)cc2-c2ccnc(NCCCNS(=O)(=O)c3cccc(F)c3)c2)c1
active: HOP-92 NSCLC 6.39% | NCI-H522 lung 9.36% | K-562 leukemia 6.28% | MDA-MB-231 breast 5.9% | SF-295 CNS 7.99%
inactive: NCI-H23 lung 30.2% | NCI-H226 lung 21.7% | NCI-H322M lung 53.9% | HOP-62 NSCLC 54.1% | NCI-H460 lung 24.5% | A549/ATCC NSCLC 27.4% | 786-0 renal 31.6% | COLO 205 colon 11.9% | DU-145 prostate 53.6% | MALME-3M melanoma 35.1% | RXF 393 renal 15.8% | SF-268 CNS 46.8% | SF-539 CNS 51.9% | M14 melanoma 21%

COc1cccc(-c2nn(-c3ccccc3)cc2-c2ccnc(NCCCN)c2)c1
inactive: NCI-H23 lung 60% | NCI-H226 lung 78.7% | NCI-H322M lung 78.5% | HOP-62 NSCLC 47.9% | NCI-H460 lung 27.9% | HOP-92 NSCLC 32.3% | NCI-H522 lung 83.4% | A549/ATCC NSCLC 68% | 786-0 renal 52.1% | COLO 205 colon 26.1% | DU-145 prostate 75.6% | K-562 leukemia 16.8% | MALME-3M melanoma 70.2% | MDA-MB-231 breast 33.7% | RXF 393 renal 51.5% | SF-268 CNS 64% | SF-295 CNS 44.7% | SF-539 CNS 49.8% | M14 melanoma 26.1%

COc1cccc(-c2nn(-c3ccccc3)cc2-c2ccnc(NCCNS(=O)(=O)c3ccc(Cl)cc3)c2)c1
inactive: NCI-H23 lung 32% | NCI-H226 lung 41.8% | NCI-H322M lung 63.8% | HOP-62 NSCLC 53.5% | NCI-H460 lung 32.9% | NCI-H522 lung 12.4% | A549/ATCC NSCLC 27.4% | 786-0 renal 40.3% | DU-145 prostate 52.7% | K-562 leukemia 11.7% | MALME-3M melanoma 50.3% | MDA-MB-231 breast 19.3% | RXF 393 renal 29.8% | SF-268 CNS 45.7% | SF-295 CNS 21.7% | SF-539 CNS 54.1% | M14 melanoma 28.6%
active: HOP-92 NSCLC 7.77% | COLO 205 colon 4.94%

COC(=O)[C@]12CC[C@@H](C)[C@H](C)[C@@H]1C1=CC[C@@H]3[C@@]4(C)C[C@@H](OC(C)=O)[C@H](OC(C)=O)[C@@](C)(COC(C)=O)[C@@H]4[C@H](O)C[C@@]3(C)[C@]1(C)CC2
inactive: NCI-H23 lung 17.5% | NCI-H322M lung 34.6% | HOP-62 NSCLC 15.6% | HOP-92 NSCLC 31.2% | 786-0 renal 15% | DU-145 prostate 20.3% | MDA-MB-231 breast 18.1% | SF-268 CNS 23.4% | SF-539 CNS 15.4% | M14 melanoma 14.2%
active: NCI-H226 lung 2.17% | NCI-H460 lung 4.06% | NCI-H522 lung -2.94% | A549/ATCC NSCLC 7.91% | COLO 205 colon -76% | K-562 leukemia 8.42% | MALME-3M melanoma 5.25% | RXF 393 renal -22.1% | SF-295 CNS 7.96%

N#CCCCCCn1c2ccccc2c2c3c(c4c5ccccc5n(CCCCCC#N)c4c21)C(=O)N(O)C3=O
inactive: NCI-H23 lung 72.5% | NCI-H226 lung 79.1% | NCI-H322M lung 81.5% | HOP-62 NSCLC 37.1% | NCI-H460 lung 87.7% | HOP-92 NSCLC 87.4% | NCI-H522 lung 53.7% | A549/ATCC NSCLC 94.5% | 786-0 renal 92.1% | COLO 205 colon 84.6% | DU-145 prostate 93.6% | K-562 leukemia 79.7% | MALME-3M melanoma 77.1% | MDA-MB-231 breast 32.3% | RXF 393 renal 80.8% | SF-268 CNS 70.3% | SF-295 CNS 89.2% | SF-539 CNS 71% | M14 melanoma 85.3%

COC(=O)[C@]12CC[C@@H](C)[C@H](C)[C@@H]1C1=CC[C@@H]3[C@@]4(C)C[C@@H](OC(C)=O)[C@H](O)[C@@](C)(CO)[C@@H]4[C@H](O)C[C@@]3(C)[C@]1(C)CC2
active: NCI-H23 lung -82% | NCI-H226 lung -48.6% | NCI-H322M lung -93.2% | HOP-62 NSCLC -89.8% | NCI-H460 lung -72.6% | HOP-92 NSCLC -87.7% | NCI-H522 lung -90.3% | A549/ATCC NSCLC -88.3% | 786-0 renal -77.3% | COLO 205 colon -87.8% | DU-145 prostate -100% | K-562 leukemia -62.7% | MALME-3M melanoma -69.1% | MDA-MB-231 breast -62.3% | RXF 393 renal -88.9% | SF-268 CNS -84% | SF-295 CNS -92.2% | SF-539 CNS -90% | M14 melanoma -69.1%

— PubChem BioAssay (NCI)
